Measured values: the supplement of paper PMC12669032
Unmarked numbers belong to inactive results.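 How the source made its calls: active = AUC reduced over 20% with Padj below 0.05 in at least 2 of 3 replicates; inactive = otherwise.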

Experiments:
[1] = tested on: Roseburia intestinalis; assay: growth AUC relative to DMSO control (median of replicates) (fraction); higher = more growth (less inhibition), active = hit call of the paper; conditions: 20 µM; 24 h
Method in brief: (§1)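 Hourly OD600 readings over 24 h tracked anaerobic gut bacterial monocultures grown at 37 °C in mGAM from OD600 0.05 with 20 µM compound (1% DMSO). After the minimum OD was set to 0, area under the growth curve was normalised to the plate median of solvent-only wells, or to row and column medians on the industrial chemical plate. Values are medians of three biological replicates grown on separate days.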

[2] = tested on: Streptococcus salivarius; assay: as above; conditions: 20 µM; 24 h
Method in brief: as §1

| SMILES | growth AUC [1] | growth AUC [2] |
| --- | --- | --- |
| CNC(=O)Oc1ccccc1OC(CCl)OC (stereo not drawn) | 0.961 | 0.996 |
| CC(C)N(Cc1ccccc1)C(=O)C(C)(C)C | 0.898 | 0.961 |
| CC1(C)C(C=C(Cl)Cl)C1C(=O)OC(C#N)c1cccc(Oc2ccccc2)c1 (stereo not drawn) | 0.871 | 0.937 |
| CN(C)C(CSC(N)=O)CSC(N)=O.Cl | 1.07 | 1 |
| CCOP(=S)(OCC)SCSC(C)(C)C | 0.951 | 0.996 |
| C#CCN1C(=O)COc2cc(F)c(N3C(=O)C4=C(CCCC4)C3=O)cc21 | 0.965 | 0.974 |
| CCOP(=S)(OCC)SCCS(=O)CC (stereo not drawn) | 0.965 | 0.973 |
| CC(=NCc1ccc(Cl)nc1)NC#N | 0.997 | 1 |
| CSC1=N[C@@](C)(c2ccccc2)C(=O)N1Nc1ccccc1 | 0.997 | 1.01 |
| O=P(O)(O)CCCl | 1.03 | 1.04 |
| CCSC(=O)N(CC)C1CCCCC1 | 1.07 | 0.948 |
| CCCCc1c(C)nc(N(C)C)[nH]c1=O | 0.959 | 1.02 |
| ClC1=C(Cl)[C@]2(Cl)C3CC=CC3[C@@]1(Cl)C2(Cl)Cl (stereo partly drawn) | 1 | 1 |
| c1ccc(-c2ccccc2)cc1 | 1.02 | 0.993 |
| ClC1=C(Cl)C2(Cl)C3COCC3C1(Cl)C2(Cl)Cl (stereo not drawn) | 1.08 | 0.915 |
| CC(C)Nc1nc(Cl)nc(NC(C)C)n1 | 0.962 | 0.99 |
| Nc1ccc(Cl)cc1Cl | 1.02 | 1.03 |
| Oc1ccc(Cl)c(Cl)c1Cl | 1.05 | 0.96 |
| O=[N+]([O-])c1c(Cl)c(Cl)c(Cl)c(Cl)c1Cl | 0.993 | 1 |
| COCC(=O)N(c1c(C)cccc1C)[C@@H](C)C(=O)OC | 0.997 | 0.999 |
| CCNc1nc(Cl)nc(NC(C)C)n1 | 1.09 | 0.966 |
| CCCN(CCOc1c(Cl)cc(Cl)cc1Cl)C(=O)n1ccnc1 | 0.8 | 0.984 |
| CCOP(=S)(Oc1ccc([N+](=O)[O-])cc1)c1ccccc1 (stereo not drawn) | 1.04 | 1.04 |
| CCSC(C)CC1CC(=O)C(/C(CC)=N/OC/C=C/Cl)=C(O)C1 (mixture of isomers) | 1.01 | 0.919 |
| O=C(O)c1ccc(=O)[nH]c1 | 1.01 | 0.981 |
| Oc1cc(Cl)c(Cl)cc1Cl | 0.906 | 0.95 |
| N#Cc1cc(I)c(O)c(I)c1 | 0.993 | 0.898 |

| SMILES | growth AUC [1] | growth AUC [2] |
| --- | --- | --- |
| CC[C@H](C)[C@H]1O[C@]2(C=C[C@@H]1C)C[C@@H]1C[C@@H](C/C=C(\C)[C@@H](O[C@H]3C[C@H](OC)[C@@H](O[C@H]4C[C@H](OC)[C@@H](NC)[C@H](C)O4)[C@H](C)O3)[C@@H](C)/C=C/C=C3\CO[C@@H]4[C@H](O)C(C)=C[C@@H](C(=O)O1)[C@]34O)O2.O=C(O)c1ccccc1 | 0.0307 (active) | 0.798 (active) |
| ClC1(Cl)C2(Cl)C3(Cl)C4(Cl)C(Cl)(Cl)C5(Cl)C3(Cl)C1(Cl)C5(Cl)C24Cl (stereo not drawn) | 0.958 | 0.922 |
| COC(=O)c1ccccc1S(=O)(=O)NC(=O)Nc1nc(C)nc(OC)n1 | 0.978 | 0.935 |
| Nc1nc(N)nc(N)n1 | 1.09 | 1.02 |
| CCCN(CCC)N=O | 0.988 | 0.967 |
| C=CCNC(=O)c1c([Si](C)(C)C)sc(C)c1C | 1.03 | 1 |
| Clc1nc(Cl)nc(Nc2ccccc2Cl)n1 | 1.04 | 1.03 |
| CNC(=O)Oc1cccc2c1OC(C)(C)O2 | 1.01 | 1 |
| CNC(=O)Oc1cccc2c1OC(C)(C)C2 | 0.992 | 1.03 |
| CCOP(=S)(OCC)Oc1nc(Cl)n(C(C)C)n1 | 1.02 | 1 |
| Oc1c(Cl)ccc(Cl)c1Cl | 0.951 | 0.964 |
| CCNS(=O)(=O)C(F)(F)C(F)(F)C(F)(F)C(F)(F)C(F)(F)C(F)(F)C(F)(F)C(F)(F)F | 1.03 | 0.96 |
| CC(Oc1ccc(Oc2ncc(C(F)(F)F)cc2Cl)cc1)C(=O)O (stereo not drawn) | 1.03 | 0.981 |
| C#CCC1=C(C)C(OC(=O)C2C(C=C(C)C)C2(C)C)CC1=O (stereo not drawn) | 0.921 | 0.959 |
| COP(=S)(OC)Oc1ccc([N+](=O)[O-])c(Cl)c1 | 0.926 | 1.05 |
| CCCN(CCC)C(=O)SCc1ccccc1 | 0.984 | 1 |
| CCOC(=O)/C=C(C)/C=C/C[C@@H](C)CCCC(C)C | 1.09 | 0.972 |
| CCOP(=S)(OCC)Oc1cnc2ccccc2n1 | 0.99 | 0.954 |
| CNC(=O)O/N=C/C(C)(C)S(C)=O (stereo not drawn) | 0.994 | 1.01 |
| O=C(O)CCl | 0.962 | 0.979 |
| CN(C)C(=O)C(c1ccccc1)c1ccccc1 | 0.964 | 0.995 |
| CCN(CC)C(=O)SCc1ccc(Cl)cc1 | 0.983 | 0.986 |
| Cc1ccc2nc3sc(=O)sc3nc2c1 | 0.892 | 0.983 |
| CCOP(=O)(NC(C)C)Oc1ccc(S(C)(=O)=O)c(C)c1 (stereo not drawn) | 1.09 | 0.999 |
| Clc1ccc(Cl)c(Cl)c1Cl | 0.999 | 1.04 |
| C[n+]1ccc(-c2cc[n+](C)cc2)cc1.O.[Cl-].[Cl-] | 1 | 0.982 |
| CC(=O)CC(c1ccco1)c1c(O)c2ccccc2oc1=O (stereo not drawn) | 0.975 | 0.989 |

| SMILES | growth AUC [1] | growth AUC [2] |
| --- | --- | --- |
| Cc1ccc(NC(=O)c2snnc2C)cc1Cl | 0.925 | 0.962 |
| O=C(NC(=O)c1c(F)cccc1F)Nc1ccc(Cl)c(Oc2ncc(C(F)(F)F)cc2Cl)c1 | 1 | 1.02 |
| CC(C)(C)C(O)(CCc1ccc(Cl)cc1)Cn1cncn1 (stereo not drawn) | 1.1 | 1.01 |
| CCOP(=S)(OCC)Oc1cnccn1 | 0.976 | 1 |
| CN/C(=N\[N+](=O)[O-])NCc1cnc(Cl)s1 | 1.05 | 1 |
| CC1(C)CN=C(NN=C(/C=C/c2ccc(C(F)(F)F)cc2)/C=C/c2ccc(C(F)(F)F)cc2)NC1 | 0.391 (active) | 1.1 |
| COC(=O)NCc1cc(/C(C)=N\OCc2cccc(C)n2)ccc1Cl | 1.01 | 0.974 |
| Cc1ccc(N(SC(F)(Cl)Cl)S(=O)(=O)N(C)C)cc1 | 1.01 | 1.01 |
| O=C(O)C(F)(F)C(F)(F)C(F)(F)C(F)(F)C(F)(F)C(F)(F)C(F)(F)C(F)(F)C(F)(F)F | 0.96 | 0.942 |
| COCCOC(=O)C(C#N)(C(=O)c1ccccc1C(F)(F)F)c1ccc(C(C)(C)C)cc1 (stereo not drawn) | 1.02 | 0.917 |
| CN(C)S(=O)(=O)N(SC(F)(Cl)Cl)c1ccccc1 | 0.993 | 0.998 |
| C=CCN(CC=C)C(=O)C(Cl)Cl | 1 | 0.99 |
| ClC1=C(Cl)[C@]2(Cl)[C@@H]3[C@H]4C[C@H]([C@@H]5O[C@H]45)[C@@H]3[C@@]1(Cl)C2(Cl)Cl | 0.909 | 0.963 |
| O=[N+]([O-])c1ccccc1 | 0.963 | 1.01 |
| CCOP(=S)(OCC)Oc1cc(Cl)c(Br)cc1Cl | 0.948 | 0.958 |
| CC(C)OC(=O)Nc1ccccc1 | 1.06 | 1.01 |
| C=CCC1=C(C)C(OC(=O)C2C(C=C(C)C)C2(C)C)CC1=O (mixture of isomers) | 0.924 | 0.953 |
| CCOC(=O)Nc1cccc(OC(=O)Nc2ccccc2)c1 | 1.01 | 1.02 |
| Oc1ccccc1Cl | 0.965 | 1.01 |
| S=C1NCCN1 | 1.01 | 0.992 |
| Cc1cc(C)nc(Nc2ccccc2)n1 | 0.999 | 0.995 |
| Oc1ccc(Cl)cc1Cl | 0.907 | 0.901 |
| CC(COc1ccc(Oc2ccccc2)cc1)Oc1ccccn1 (stereo not drawn) | 0.94 | 1.01 |
| O=P(OC(CCl)CCl)(OC(CCl)CCl)OC(CCl)CCl | 0.949 | 0.969 |
| CCCCOC(=O)N(C)SN(C)C(=O)Oc1cccc2c1OC(C)(C)C2 | 0.992 | 1.02 |
